# GLP-1R agonist: GLP-1 receptor (human) agonism; HEK293 GLP-1R CRE-luciferase, luminescence, 4-6 h; cells express a hypersensitive GLP-1R form; Potency, µM (highest dose often 45.6 µM), for the others: at the top dose activation, usual class: activators; P43220; 380,000 tested, 0.007% active; note: % of control where 0% means no effect
# Target sequence (P43220 whole entry, looked up): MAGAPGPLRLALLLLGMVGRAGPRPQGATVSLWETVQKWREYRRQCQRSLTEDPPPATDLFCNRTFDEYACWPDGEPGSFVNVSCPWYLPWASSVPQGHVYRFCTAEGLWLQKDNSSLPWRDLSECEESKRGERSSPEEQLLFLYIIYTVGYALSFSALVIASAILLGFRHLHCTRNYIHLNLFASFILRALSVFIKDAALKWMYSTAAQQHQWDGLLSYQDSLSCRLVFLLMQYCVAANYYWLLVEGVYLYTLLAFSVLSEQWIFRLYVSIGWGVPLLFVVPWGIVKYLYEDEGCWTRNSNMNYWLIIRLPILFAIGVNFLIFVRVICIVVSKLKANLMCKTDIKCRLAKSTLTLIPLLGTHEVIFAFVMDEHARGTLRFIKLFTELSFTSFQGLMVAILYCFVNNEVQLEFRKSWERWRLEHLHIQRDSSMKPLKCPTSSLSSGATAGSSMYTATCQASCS
# GLP1R cytotox: cytotoxic in the GLP-1 receptor inverse agonist counter-screen; HEK293 cAMP-luciferase reporter cells, luminescence, 24 h; Potency, µM (top dose mostly 38.3 µM), without a hit: top-dose activity change, negative = inhibition, hits mostly inhibitors; 410,000 tested, 0.13% active;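 note: loss of luciferase light is scored as toxicity; % is set by controls: 0 for no effect and ±100 for the full control effect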
#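 Compound-treated cells are incubated 24 hr at 37 deg C under 5% CO2 after a 12 hour attachment period, then luciferase detection reagent is added and luminescence is measured following 12 min at room temperature; lowered signal indicates toxicity.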
# ClpP mod: qHTS Assay for Activators of ClpP. purified B. subtilis ClpP, FRET peptide cleavage, 20 min. 340,000 tested, 1.9% active. ATP-dependent Clp protease proteolytic subunit (Bacillus subtilis (strain 168)), P80244. Potency, µM (titrated, usually from 57.5 µM), without a hit: at the highest dose activity change, negative = active; active = well fitted falling curve with a large enough effect; inconclusive = small, poorly fitted or top-dose-only effect; inactive = no such curve, though single readings can be large or run the other way; note: the source files actives as falling curves though it sought activators and does not explain the sign; nearly all actives have a fitted effect of over 65% in size
#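 ClpP 10 microg/mL final, pH 8 Tris/KCl buffer with BSA, glycerol, Tween-20; compound pinned in; FRET-FV substrate; RT 20 min; Ex320/Em430; ΔFRET vs ADEP 5.8 microM, DMSO, no enzyme.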
# GLP-1R inv ag: inverse agonists of human GLP-1 receptor | HEK293 GLP-1R CRE-luciferase, luminescence, 24 h; GLP-1R form is constitutively active | 410,000 tested, 1.6% active | Potency, µM (highest dose often 38.3 µM), for inactives: at the highest dose activity change, negative = inhibition, most hits filed as inhibitors | AID 624417; note: % is set by controls: 0 for no effect and ±100 for the full control effect; nearly all actives have a fitted effect of over 55% in size
#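 HEK293 cells stably co-expressing a cAMP-responsive luciferase reporter and constitutively active GLP-1R were seeded, incubated 12 h, then exposed to compounds for 24 h at 37 C. Luminescence was read 12 min after detection reagent; inverse agonists lower signal.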
# * hit, by the source's call; ? = inconclusive; · = not tested or not shown; ! = not active in a repeat; [ ] = dose if it differs, or a comment. Compounds with a hit are over-represented: about 3.2% of the library has one in this group of screens. Unless noted, calls come from the whole dose curve; as a rule, active = well fitted curve in the direction sought with a large enough effect; inconclusive = small, poorly fitted or top-dose-only effect, or another doubt; inactive = no such curve, though single readings can be large; an effect the other way counts as inactive or inconclusive. Potency is the fitted concentration of half-maximal effect.
SMILES,GLP-1R agonist,GLP1R cytotox,ClpP mod,GLP-1R inv ag
CCc1ccc(-c2nc3ccc(Br)cc3c(C(=O)O)c2C)s1,-5%,-4%,25µM*!,?
CCC1Oc2ccc(C)cc2N(CC(=O)N(Cc2ccc(C)o2)C2CCCC2)C1=O (stereo not drawn),-17%,-37%,3%,4.5µM*
Cc1ccc2nc(-c3ccccn3)oc2c1,-16%,31%,6%,?
CCC/C=C/c1ccc(CN2C(C(C)C)C(=O)N(Cc3cn(CCC4OCCO4)nn3)CCS2(=O)=O)cc1 (stereo not drawn),3%,-28%,-1%,10µM*
CCCCNC(=O)C1=C(N)C(C(=O)Nc2ccc(C)c(S(=O)(=O)N3CCCCC3)c2)SC1=Nc1ccc(C)cc1C (stereo not drawn),-5%,9%,-3%,13µM*
CCN(CC)S(=O)(=O)c1ccc2c(c1)N(CC(=O)NCCc1ccc(OC)c(OC)c1)C(=O)CO2,·,-10%,5%,14%
COc1ccc(-c2ccnc3nc(/N=C/N(C)C)nn23)cc1,4%,10%,·,32%
COc1ccc(NC(=O)CSc2oc(-c3ccc(C)cc3)nc2S(=O)(=O)c2ccc(C)cc2)c(OC)c1,·,9%,-1%,4%
COc1ccc(C(NC(=O)C(C)C)c2c(O)ccc3ccccc23)cc1OC (stereo not drawn),-2%,2%[1.53 µM],28µM*,?
CCOc1ccc(-n2nc(CO)c(C(=O)NCc3cccs3)n2)cc1,·,-27%,7.9µM*,?
CC(C)COc1cccc(C(=O)Nc2ccc(CN3CCOCC3)cc2)c1,7%,-24%,-3%,8.9µM*
O=C(c1cccc(F)c1)N1CCCN(C(=O)c2cccc(F)c2)CC1,1%,12%,1%,39%
O=C(/C=C/c1ccccc1[N+](=O)[O-])Nc1cccc(S(=O)(=O)NC2=NCCCCC2)c1,13%,-6%,-2%,-17%
Cc1c(C(=O)Nc2ccc(F)c(Cl)c2)oc2ccc(S(=O)(=O)N(C)C3CCCCC3)cc12,·,-5%,?,8%
CC(C)(C)c1cc(C(=O)NNc2cc(C(F)(F)F)ccc2Cl)n(Cc2ccccc2)n1,3%,-81%,3.2µM*,4µM*
COc1ccc(C(=O)NC(=S)Nc2ccc(CN3CCOCC3)cc2)cc1Br,-8%,?,-1%,13µM*
CCOc1ccc(NC(=O)c2c(NC(=O)CNCCN3CCOCC3)sc3c2CCC3)cc1,-2%,?,-1%,2.5µM*
Cc1ccc(Cn2ccnc2SCC(=O)NCc2ccc(F)cc2)cc1,·,-2%,0%,?
CCCCC1C(C#N)=C(C)NC2=C1C(=O)CC(C)(C)C2 (stereo not drawn),-8%,122%,13µM*,?
Cc1nc2ccn(Cc3cccnc3)c(=O)c2cc1C(=O)Nc1ccc(OC(F)(F)F)cc1,·,1%,-23%,-24%
CCOC(=O)N1CCc2c(sc3c2c(=O)n(Cc2ccccc2)c(=O)n3CC(=O)Nc2cccc(CC)c2)C1,·,-1%,-1%,9%
O=C(c1ccccc1)c1sc(N2CCCCCC2)nc1-c1ccccc1,12%,97%,-2%,5µM*
CCOc1cc(CNC(=O)c2cc(-c3ccccc3)n[nH]2)cc(OCC)c1OCC,·,-5%,1%,?
Cn1c(NCCO)nc2c1c(=O)n(Cc1ccccc1Cl)c(=O)n2C,·,0%,-1%,6%
COc1cc(NC(=O)c2ccno2)cc(C(=O)Nc2cccc(C(F)(F)F)c2)c1,0%,-12%,0%,?
SMILES,GLP-1R agonist,GLP1R cytotox,ClpP mod,GLP-1R inv ag
CCOC(=O)N1CCC(N(CCN(C)C)C(=S)Nc2cc(Cl)cc(Cl)c2)CC1,-1%,3%,0%,3%
COC(=O)C(CCSC)Nc1ncnc2onc(-c3ccc(F)cc3)c12 (stereo not drawn),·,5%,0%,-6%
Cc1cc(C)cc(NC(=O)NCC(O)COc2ccc([N+](=O)[O-])cc2)c1 (stereo not drawn),12%,2%,1%,8.9µM*
O=C(Cn1c(-c2cccs2)cc2cc(Cl)ccc21)N1CCCCC1,·,-5%,35µM*,?
O=C(Nc1ccccc1N1CCCCC1)C1CCN(S(=O)(=O)c2cccc(C(F)(F)F)c2)CC1,-5%,-6%,-3%,11µM*
OCC1(Cc2ccc(Cl)cc2)CCN(Cc2ccc(F)c(F)c2)CC1,-4%,-25%,0%,7.9µM*
Cc1cccc(-c2noc(CN(C(C)C)S(=O)(=O)c3ccc(Br)cc3)n2)c1,·,20%,-6%,?
CC1(C(=O)Nc2ccc(Cl)c(Cl)c2)CCN1C(=O)CC1CCCC1 (stereo not drawn),5%,1%,2%,14µM*
CCc1c(C)c2ccc(OCC(=O)OC(C)C)c(C)c2oc1=O,6%,4%,25µM*,3%

# Bioassay records: PubChem BioAssay, National Center for Advancing Translational Sciences (NCATS)
